Measured values as given in the OligoGym collection.

Molecular target: PSMD14
Assay: pooled miR-30 sensor sort-seq; sequence = guide strand
Details: shRNA
Note: reference of the scale not given here.

Row | Sequence | sensor-assay potency score (higher = more potent)
1 | TTTGTCTTGGTTCATGTCCTAA | -1.03
2 | AAATTTAGCAACATCTTCTGTT | 0.377
3 | TAGTCCATGAATTAATGCCTGG | -1.08
4 | TTCTTCTACAGCCTTATTGTAA | -1.22
5 | TTAACATTTTTAACAGTGCCAG | -1.04

Molecular target: PSMG3
Assay: as above
Details: shRNA

Row | Sequence | sensor-assay potency score (higher = more potent)
6 | TTTGTGGTGAGCACAGGCTTGC | -0.665
7 | TAAAAAAGAAATTTCCTCCTAC | 0.923
8 | TTCTCAAACACAAGCAACGATT | -1.54
9 | AACGCTACCAGGTTCTTTGCAA | 0.042
10 | TTGTCCTTCACGGCCACGGCGA | -1.48
11 | ATGGATGAGAGGCTCATCCTGC | -1.3
12 | TCTTCTGCTTCGATATCACCAA | -0.805
13 | TCTGTTTCCAGCTTCTTGAGAC | 0.0937
14 | TTTTGTGGTGAGCACAGGCTTG | -0.949
15 | TGAGACACAAACGCTACCAGGT | -0.363
16 | TTCCAGCTTCTTGAGACACAAA | -1.35
17 | TTGAGACACAAACGCTACCAGG | -0.891

Molecular target: PSPH
Assay: as above
Details: shRNA

Row | Sequence | sensor-assay potency score (higher = more potent)
18 | TTTGGCGTTATCCTTGACTTGT | -1.02
19 | TGCTATGAGTCTCTGCACCTGC | 0.0571
20 | TCACTTTTCCTTTTCCACCAGA | -0.287
21 | TAAGCAAACAGTATCAATCTGT | 0.453
22 | TCTTCTCTGATGACCGTGCTGT | 0.253
23 | TTAAAGTAGAATTTCAGCCTAT | 0.23
24 | AACCTGAACATTTCGCTCCTGT | 0.681
25 | TTGCTCTGCTATGAGTCTCTGC | -0.739
26 | TTATCCTTGACTTGTTGCCTGA | -0.324
27 | TAACTTGTAAAAATTCATCTGA | 0.913
28 | AAAACCTGCATATTCACCGTTA | 0.263

Molecular target: PSRC1
Assay: as above
Details: shRNA

Row | Sequence | sensor-assay potency score (higher = more potent)
29 | TCTGGAGTCACCAACACTGTTA | -0.586
30 | TAGGCTGAGCCTCACACCCTGG | -1.11
31 | TTGACAGAGAATCCGGAGGTAG | -1.05
32 | TATCATTACTCCGGAGTCGAGG | -0.921
33 | TCGGACAGGACTATCCTTCAGC | -0.556
34 | TTTGCTACTGAAGTCTTGCTTG | -0.274
35 | TCGAGTTGACAGAGAATCCGGA | 0.42
36 | TTCGAGTTGACAGAGAATCCGG | 0.0316
37 | TTTCCCGCACTCTGTGTCCTGC | -0.995
38 | TATTTGTTCATTTCACTGCTGG | 0.584
39 | TCGCTGGGAAACAGGAACCTTG | -1.78
